# In PubChem BioAssay (NCATS):
# Inconclusive results are not listed. Where a call stands in place of a potency, no number is given. Calls of active or inactive are those of the source. Unless noted, calls come from the whole dose curve; as a rule, active = well fitted curve in the direction sought with a large enough effect; inconclusive = small, poorly fitted or top-dose-only effect, or another doubt; inactive = no such curve, though single readings can be large; an effect the other way counts as inactive or inconclusive.
# Experiments:
# [1] = target: Catechol O-methyltransferase (Homo sapiens) (UniProt P21964); assay: Confirmatory Screen for Target Class Profiling of Small Molecule Inhibitors of Methyltransferases (AID 1745852; calls by dose curve; note: potency is the fitted concentration of half-maximal effect); conditions: MTase-Glo luminescence, SAH detection, recombinant enzyme; measured here: COMT max response; stronger effect = lower value
# [2] = target: Guanidinoacetate N-methyltransferase (Homo sapiens) (UniProt Q14353); assay: as above; conditions: activity change, negative = inhibition: at 57.3 µM (top of the series) unless noted
# [3] = target: Nicotinamide N-methyltransferase (Homo sapiens) (UniProt P40261); assay: as above; conditions: MTase-Glo luminescence, SAH detection, recombinant enzyme; measured here: NNMT max response; stronger effect = lower value
# [4] = target: Phenylethanolamine N-methyltransferase (Homo sapiens) (UniProt P11086); assay: as above; conditions: MTase-Glo luminescence, SAH detection, recombinant enzyme; measured here: PNMT max response; stronger effect = lower value
# [5] = target: DNA repair nuclease/redox regulator APEX1 (Homo sapiens) (UniProt P27695); assay: qHTS Validation Assay for Inhibitors of the Human Apurinic/apyrimidinic Endonuclease 1 (APE1) (AID 1705;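 note: TAMRA fluorescence gain over two minutes as APE1 cuts a quenched THF abasic duplex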)
# Method in brief: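 Read-out: TAMRA fluorescence (525 nm ex, 598 nm em) from cleavage of a quenched THF abasic-site duplex, 50 nM final; activity taken as intensity change between third and first of three reads 60 s apart.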
# [6] = Counterscreen for APE1 Inhibitors: Fluorescent Dye Displacement Validation Assay (AID 1707)
# Method in brief: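 Reaction mixture of 250 nM Thiazole Orange and 50 nM double-stranded abasic-site DNA was dispensed, compounds were pin-transferred, and fluorescence was read at endpoint (480 nm ex, 540 nm em). Reduced fluorescence indicated dye displacement by DNA binding.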
# [7] = qHTS for differential inhibitors of proliferation of Plasmodium falciparum line 7G8 (AID 1815);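 note: parasite growth measured after three days of incubation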; note: potency is the fitted concentration of half-maximal effect
# [8] = qHTS for differential inhibitors of proliferation of Plasmodium falciparum line 3D7 (AID 1876);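 note: parasite growth measured after three days of culture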
# [9] = qHTS for differential inhibitors of proliferation of Plasmodium falciparum line D10 (AID 1877);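 note: parasites grown with compound for 72 h before DNA staining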
# [10] = qHTS for differential inhibitors of proliferation of Plasmodium falciparum line Dd2 (AID 1882); conditions: Potency: Plasmodium falciparum Dd2 proliferation inhibition; note: nearly all actives have a fitted effect of over 65% in size
# Method in brief: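 SYBR Green DNA fluorescence (ex 485, em 535 nm) after overnight lysis quantifies parasite growth; compound exposure lasted 72 h at 37 C on infected red cells at 2.5% hematocrit, 0.3% parasitemia (final). Artemisinin 0.29 uM and vehicle wells define normalization.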
# [11] = qHTS for differential inhibitors of proliferation of Plasmodium falciparum line W2 (AID 1883); conditions: Potency: Plasmodium falciparum W2 proliferation inhibition;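 note: parasites grown with compound for 72 h before lysis and staining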
# [12] = qHTS for differential inhibitors of proliferation of Plasmodium falciparum line HB3 (AID 1886); conditions: Potency: Plasmodium falciparum HB3 proliferation inhibition;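 note: parasites grown with compound for 72 h before SYBR Green readout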
# [13] = target: Ferritin light chain (Equus caballus) (UniProt P02791); assay: qHTS Validation Assay for Identification of Novel General Anesthetics (AID 2323)
# Method in brief: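 10 uM horse-spleen apoferritin + 1-AMA (50% saturated, PBS); cpd pin-transferred, 10 min RT. Ex 380/Em 535 nm endpoint. Activity normalized between free 1-AMA and 1-AMA/apoferritin; 4-parameter Hill fit of concentration-response.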
# [14] = target: ATP-dependent DNA helicase Q1 (Homo sapiens) (UniProt P46063); assay: qHTS Validation Assay for Inhibitors of RecQ-Like Dna Helicase 1 (RECQ1) (AID 2353)
# Method in brief: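 RECQ1T1 50 nM; forked duplex (20 bp + 30-nt ss tails) 200 nM, ATP 2 mM final; pH 8.0, 2 mM MgCl2, 2.5 ug/ml poly(dI-dC); 15 min compound preincubation; discontinuous kinetic read over 2 h at RT.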
# [15] = Quantitative high throughput screen for delayed death inhibitors of the malarial parasite plastid, 96 hour incubation (AID 488745);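 note: luciferase-expressing P. falciparum in erythrocytes at 2% hematocrit and 0.1% parasitemia; nearly all actives have a fitted effect of over 70% in size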
# Method in brief: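 Readout is firefly luciferase luminescence from an integrated reporter in P. falciparum; lower signal marks inhibited growth. Cultures at 2% hematocrit and 0.1% parasitemia were treated with compound across two generations (96 h, 37 C, 5% CO2).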
# [16] = Quantitative high throughput screen for delayed death inhibitors of the malarial parasite plastid, 48 hour incubation (AID 488752); note: nearly all actives have a fitted effect of over 65% in size
# Method in brief: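 First, compound was pinned into RPMI 1640 medium containing 0.5% Albumax. Next, reporter-parasite-infected erythrocytes were added to 2% hematocrit and 0.1% parasitemia. After 48 h at 37 C under 5% CO2, luciferase detection reagent was added and luminescence read.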
# [17] = target: Transient receptor potential cation channel subfamily V member 1 (Homo sapiens) (UniProt Q8NER1); assay: HTS Assay for Compounds that Act as Enhancers of the Vanilloid Receptor 1 (AID 488979)
# Method in brief: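 Calcium influx kinetics via Fluo-8 (480/520 nm) in TRPV1-expressing cells, 2000/well cultured overnight at 35.5C. Compound-alone read 3 min (agonist phase), followed by EC20 capsaicin challenge for 2 min (enhancer phase).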
# [18] = target: Thyrotropin receptor (Homo sapiens) (UniProt P16473); assay: qHTS Assay for Antagonists of the Thyroid Stimulating Hormone Receptor (AID 488980)
# Method in brief: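 TSHR-HEK293 cells; 70 uM RO 20-1724 PDE inhibitor; compound + EC80 TSH (4 nM final); anti-cAMP cryptate antibody/cAMP-d2 in lysis buffer, 30 min RT; HTRF 665/620 nm read.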
# [19] = target: Thyrotropin-releasing hormone receptor (Homo sapiens) (UniProt P34981); assay: qHTS for Small Molecule Agonists and Allosteric Enhancers of Human TRH Receptor: Validation Screen for Agonists (AID 493127;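 active = calcium activation more than 3 SD above the typical response in the agonist read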;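 note: intracellular calcium rise by fluo-8 fluorescence before TRH EC20 addition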); conditions: TRH receptor agonist cell assay; at 2 µM; stronger effect = higher value
# Method in brief: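 Compounds are added by online pintool to dye-loaded TRHR cells while fluorescence is recorded every second. A rise in calcium signal during the agonist read marks activation; a later 10 nM TRH addition (EC20) serves the separate enhancer mode.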
# [20] = target: Galactokinase (Homo sapiens) (UniProt P51570); assay: qHTS Validation Assay for Inhibitors of Human Galactokinase (GALK) (AID 493189)
# Method in brief: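 Luminescence from leftover ATP (Kinase-Glo Plus, 10 min) served as read-out after a 1 h room-temperature reaction of 5 nM GALK, 100 uM galactose and 35 uM ATP at pH8.0.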
# [21] = Validation screen for small molecules that induce DNA re-replication in SW480 colon adenocarcinoma cells (AID 504364)
# Method in brief: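 Image-based qHTS: compounds were incubated with SW480 cells for 48 hr, nuclei stained with Hoechst, and per-nucleus fluorescence intensity scanned to flag cells with excess DNA content.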
# [22] = target: Voltage-gated inwardly rectifying potassium channel KCNH2 (Homo sapiens) (UniProt Q12809); assay: qHTS Assay for Small Molecule Inhibitors of the Human hERG Channel Activity (AID 588834);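 note: top concentration of the series differs between compounds; lower thallium flux fluorescence means stronger hERG block; nearly all actives have a fitted effect of over 50% in size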
# Method in brief: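 Thallium-flux (FluxOR) read-out on FDSS: fluorescence read 10 s before and 2 min after stimulation buffer. hERG-BacMam-transduced U2OS cells, compound exposure about 10 min. AC50 by standard Hill equation.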
# [23] = Stat Signaling Pathway (AID 446; active = well fitted curve in either direction with a large enough effect, not every such curve was filed as active;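 note: ME-180 cervical cancer cells given 40 pM IL-6 alongside compound; SIE-controlled beta-lactamase reporter measured as 460/530 nm FRET emission ratio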)
# Method in brief: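 Normalization used AC90 stimulation (300 pM IL-6) and AC90 inhibition (125 nM pan-JAK inhibitor at 40 pM IL-6). The underlying signal is SIE-driven beta-lactamase in ME-180 cells after 5 h IL-6 exposure with compound.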
# [24] = target: Glucocorticoid receptor (Homo sapiens) (UniProt P04150); assay: GR-GFP Redistribution (AID 450;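 active = compounds whose dose series gives a full or clear partial fitted curve of increased nuclear translocation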; note: potency is the fitted concentration of half-maximal effect); conditions: U2OS GR-GFP nuclear translocation, laser cytometry, 2 h
# [25] = target: Glucocorticoid receptor (Homo sapiens) (UniProt P04150); assay: GR-EFC Redistribution (AID 451; calls by dose curve; note: potency is the fitted concentration of half-maximal effect); conditions: CHO-K1 GR-EFC translocation, beta-gal luminescence, 2 h
# Method in brief: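 Translocation of GR-ED fusion to nuclear EA restores b-gal, read by luminescence after 1 h room-temperature detection. Engineered CHO-K1 biosensor cells, 1,000/well, exposed 2 h at 37 C to titrations up to 46 uM final.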
# [26] = target: Mitogen-activated protein kinase 10 (Mus musculus) (UniProt Q61831); assay: JNK3 AlphaScreen Assay (AID 530; active = well fitted curve in either direction with a large enough effect, not every such curve was filed as active;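 note: kinase came from lysate of stimulated human HepG2 cells; signal reports phosphorylation of biotinylated GST-cJun 1-79 at Ser73 with 10 µM ATP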)
# Method in brief: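 qHTS titrations with 15 min compound pre-incubation before adding ATP (10 uM final). Read-out: AlphaScreen of Ser73-phosphorylated biotin-GST-cJun using HepG2 lysate JNK3 activated by IL-1β and TNFα.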
# [27] = target: 3',5'-cyclic-AMP phosphodiesterase 4B (Homo sapiens) (UniProt Q07343); assay: qHTS Assay for Inhibitors of PDE-IV (AID 607; active = well fitted activation curve with a large enough effect in the main read-out, with a control signal flat, not every such curve was filed as active)
# Method in brief: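 HEK293 ACTOne cells with CNG channel (1000/well), endogenous PDE4; membrane potential dye, compounds up to 22.9 uM final. Fluorescence Ex 535/Em 590; RO 20-1724 (100 uM final) as reference.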
# [28] = target: Guanine nucleotide-binding protein G(i) subunit alpha-1 (Homo sapiens) (UniProt P63096); assay: qHTS Assay for Inhibitors of RGS12 GoLoco Motif Activity (Green Fluorophore) (AID 879);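 note: negative values mean loss of peptide binding seen as reduced polarization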
# Method in brief: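 A drop in FITC polarization marked displacement of the FITC-tagged RGS12 GoLoco peptide (10 nM) from Gαi1 (50 nM). Compounds were incubated 10 min at room temperature in Tris pH 7.5 buffer containing 150 mM NaCl, 0.1 mM GDP and 0.05% NP40; unlabeled peptide titration served as control.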
# [29] = qHTS Assay for Identification of Small Molecule Antagonists for Thrombopoietin (TPO) Signaling Pathway (AID 918); conditions: TPO-dependent cell signaling reporter, antagonist mode; note: potency is the fitted concentration of half-maximal effect; nearly all actives have a fitted effect of over 60% in size
# Method in brief: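 Inhibitors of TPO signaling are sought by stimulating IL-3-starved murine Ba/F3 cells (human TPO receptor, Glycoprotein IIb-driven luciferase) with TPO at its EC50 of 26 pM alongside compound. After 24 hrs at 37 C, reporter luminescence is measured.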
# [30] = target: Muscarinic acetylcholine receptor M1 (Rattus norvegicus) (UniProt P08482); assay: qHTS Assay for Antagonists of Acetylcholine Muscarinic M1 Receptor: Measurement of IP-One Response (AID 944); note: nearly all actives have a fitted effect of over 75% in size
# Method in brief: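 Antagonist mode with rat M1 receptor transfected into CHO cells. Compound is added first for 10 min, carbachol at its EC80 follows for 30 min, and lysis reagents then allow TR-FRET detection of accumulated IP1.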
# [31] = target: Pyruvate kinase (Leishmania mexicana) (UniProt Q27686); assay: qHTS Validation Assay for Inhibitors of Leishmania Mexicana Pyruvate Kinase (AID 945)
# Method in brief: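 The enzyme is a highly purified E451W mutant of LmPYK used at 0.2 nM. It converts 0.5 mM PEP and 0.1 mM ADP over 1 h at room temperature; product ATP is quantified by luciferase luminescence relative to DMSO controls.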
# [32] = target: Pyruvate kinase PKM (Homo sapiens) (UniProt P14618); assay: qHTS Assay for Activators of Human Muscle Pyruvate Kinase (AID 954; active = well fitted curve in the direction sought with a large enough effect, not every such curve was filed as active)
# Method in brief: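 Compound pinned into substrate mix (0.5 mM PEP, 0.1 mM ADP), then 0.1 nM PKM2 added; 1 h, RT. Stop/detection luciferase reagent added, luminescence read. Normalized to no-inhibition and no-enzyme or reference-inhibitor controls.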
# [33] = target: Alpha-galactosidase A (Homo sapiens) (UniProt P06280); assay: Counterscreen for Glucocerebrosidase Inhibitors: qHTS Assay for Human alpha-Galactosidase at pH 4.5 (AID 992)
# Method in brief: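 Steps: enzyme (2 nM final), then compound across 0.7 nM to 77 uM, then 80 uM fluorogenic galactopyranoside substrate; incubate 20 min at room temperature; quench at pH 10; measure fluorescence at 365/440 nm.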
# [34] = target: alpha-glucosidase (Oryza sativa, rice) (UniProt Q653V4); assay: Counterscreen for Glucocerebrosidase Inhibitors: qHTS Assay for Rice alpha-Glucosidase at pH 5.0 (AID 997)
# Method in brief: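 Endpoint fluorogenic assay at pH 5.0: compounds (0.7 nM to 77 uM) titrated against 4 nM rice enzyme and 400 uM 4-MU-alpha-glucoside for 20 min at room temperature; NaOH/glycine stop, read ex 365/em 440 nm, Hill-fitted AC50.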
# [35] = qHTS for differential inhibitors of proliferation of Plasmodium falciparum line GB4 (AID 1816); conditions: Potency: Plasmodium falciparum GB4 proliferation inhibition;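 note: potency is the fitted concentration of half-maximal effect; parasite growth measured after 72 h incubation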
# Sequence of Nicotinamide N-methyltransferase (Homo sapiens) (P40261 whole entry, looked up): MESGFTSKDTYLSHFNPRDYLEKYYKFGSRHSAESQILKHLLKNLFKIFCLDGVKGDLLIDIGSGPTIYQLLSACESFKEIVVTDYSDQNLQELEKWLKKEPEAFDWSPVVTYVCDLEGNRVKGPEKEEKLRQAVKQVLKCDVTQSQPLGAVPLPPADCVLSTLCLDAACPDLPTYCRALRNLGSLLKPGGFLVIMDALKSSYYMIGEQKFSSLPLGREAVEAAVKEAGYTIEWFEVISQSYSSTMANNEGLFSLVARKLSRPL
# Sequence of Phenylethanolamine N-methyltransferase (Homo sapiens) (P11086 whole entry, looked up): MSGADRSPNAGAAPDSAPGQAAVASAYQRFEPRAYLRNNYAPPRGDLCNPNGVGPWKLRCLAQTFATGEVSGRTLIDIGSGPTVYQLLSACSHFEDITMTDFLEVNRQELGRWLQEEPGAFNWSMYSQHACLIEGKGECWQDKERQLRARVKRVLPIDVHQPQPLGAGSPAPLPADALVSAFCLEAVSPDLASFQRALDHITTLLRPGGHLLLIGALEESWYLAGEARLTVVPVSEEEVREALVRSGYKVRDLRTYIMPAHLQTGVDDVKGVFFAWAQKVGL
# Sequence of Catechol O-methyltransferase (Homo sapiens) (P21964 whole entry, looked up): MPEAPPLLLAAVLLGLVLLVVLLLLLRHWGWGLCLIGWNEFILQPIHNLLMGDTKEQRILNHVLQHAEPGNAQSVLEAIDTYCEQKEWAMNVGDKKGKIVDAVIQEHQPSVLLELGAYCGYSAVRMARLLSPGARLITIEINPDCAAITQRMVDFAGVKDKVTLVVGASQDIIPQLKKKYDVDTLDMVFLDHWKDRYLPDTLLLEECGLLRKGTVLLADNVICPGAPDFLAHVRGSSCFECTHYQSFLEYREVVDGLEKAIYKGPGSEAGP
# Sequence of Ferritin light chain (Equus caballus) (P02791 2-175 limits assumed): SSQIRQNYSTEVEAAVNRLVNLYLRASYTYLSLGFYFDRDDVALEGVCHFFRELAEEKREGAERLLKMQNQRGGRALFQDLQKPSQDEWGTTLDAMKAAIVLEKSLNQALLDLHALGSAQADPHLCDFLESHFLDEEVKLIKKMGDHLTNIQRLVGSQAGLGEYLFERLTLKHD
# Sequence of Galactokinase (Homo sapiens) (P51570 whole entry, looked up): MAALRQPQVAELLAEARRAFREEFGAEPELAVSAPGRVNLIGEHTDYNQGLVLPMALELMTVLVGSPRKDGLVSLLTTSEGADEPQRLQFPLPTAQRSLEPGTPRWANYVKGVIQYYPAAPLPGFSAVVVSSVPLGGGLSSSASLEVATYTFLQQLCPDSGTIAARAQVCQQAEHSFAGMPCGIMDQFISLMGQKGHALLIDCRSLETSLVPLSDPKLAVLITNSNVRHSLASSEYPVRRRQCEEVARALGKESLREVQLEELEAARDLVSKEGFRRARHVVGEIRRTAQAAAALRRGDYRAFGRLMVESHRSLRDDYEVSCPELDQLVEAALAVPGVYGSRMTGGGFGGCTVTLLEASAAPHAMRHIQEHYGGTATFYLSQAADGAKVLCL
# Sequence of Thyrotropin receptor (Homo sapiens) (P16473 whole entry, looked up): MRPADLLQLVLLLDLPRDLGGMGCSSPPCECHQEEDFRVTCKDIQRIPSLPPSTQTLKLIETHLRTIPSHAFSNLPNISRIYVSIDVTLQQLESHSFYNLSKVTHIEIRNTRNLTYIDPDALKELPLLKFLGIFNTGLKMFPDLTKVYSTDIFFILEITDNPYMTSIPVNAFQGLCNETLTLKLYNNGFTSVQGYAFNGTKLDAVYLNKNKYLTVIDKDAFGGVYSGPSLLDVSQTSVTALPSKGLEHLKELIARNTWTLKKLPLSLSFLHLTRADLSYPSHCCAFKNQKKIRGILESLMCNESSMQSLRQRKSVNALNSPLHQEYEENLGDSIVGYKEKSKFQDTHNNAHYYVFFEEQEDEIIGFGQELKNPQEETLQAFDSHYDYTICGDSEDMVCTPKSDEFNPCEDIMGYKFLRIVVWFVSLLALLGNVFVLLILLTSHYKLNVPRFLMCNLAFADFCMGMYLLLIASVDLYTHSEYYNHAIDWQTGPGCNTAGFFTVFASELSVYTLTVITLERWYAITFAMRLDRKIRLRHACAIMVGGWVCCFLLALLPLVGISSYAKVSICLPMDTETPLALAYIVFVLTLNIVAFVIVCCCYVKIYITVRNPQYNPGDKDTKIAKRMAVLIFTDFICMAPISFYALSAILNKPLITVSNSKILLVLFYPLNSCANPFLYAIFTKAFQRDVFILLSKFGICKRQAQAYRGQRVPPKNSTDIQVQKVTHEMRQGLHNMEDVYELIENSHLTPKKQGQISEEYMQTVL
# Sequence of ATP-dependent DNA helicase Q1 (Homo sapiens) (P46063 whole entry, looked up): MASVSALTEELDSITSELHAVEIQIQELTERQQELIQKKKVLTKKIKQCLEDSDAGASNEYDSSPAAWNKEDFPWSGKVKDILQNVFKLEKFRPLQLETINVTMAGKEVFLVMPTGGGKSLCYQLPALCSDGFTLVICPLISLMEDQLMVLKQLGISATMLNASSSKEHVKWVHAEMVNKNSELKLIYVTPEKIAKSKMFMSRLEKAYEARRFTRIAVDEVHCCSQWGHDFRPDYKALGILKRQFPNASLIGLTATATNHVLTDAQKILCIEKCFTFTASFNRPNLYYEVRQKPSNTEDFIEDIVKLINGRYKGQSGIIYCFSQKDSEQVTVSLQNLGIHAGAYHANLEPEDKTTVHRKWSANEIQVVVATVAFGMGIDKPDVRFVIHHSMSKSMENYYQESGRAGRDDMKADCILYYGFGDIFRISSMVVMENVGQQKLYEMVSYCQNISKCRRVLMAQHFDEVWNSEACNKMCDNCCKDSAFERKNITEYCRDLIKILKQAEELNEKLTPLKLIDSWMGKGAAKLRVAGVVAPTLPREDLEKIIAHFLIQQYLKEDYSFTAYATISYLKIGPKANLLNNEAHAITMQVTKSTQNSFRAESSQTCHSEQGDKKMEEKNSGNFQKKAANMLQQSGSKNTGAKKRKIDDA
# Sequence of DNA repair nuclease/redox regulator APEX1 (Homo sapiens) (P27695 whole entry, looked up): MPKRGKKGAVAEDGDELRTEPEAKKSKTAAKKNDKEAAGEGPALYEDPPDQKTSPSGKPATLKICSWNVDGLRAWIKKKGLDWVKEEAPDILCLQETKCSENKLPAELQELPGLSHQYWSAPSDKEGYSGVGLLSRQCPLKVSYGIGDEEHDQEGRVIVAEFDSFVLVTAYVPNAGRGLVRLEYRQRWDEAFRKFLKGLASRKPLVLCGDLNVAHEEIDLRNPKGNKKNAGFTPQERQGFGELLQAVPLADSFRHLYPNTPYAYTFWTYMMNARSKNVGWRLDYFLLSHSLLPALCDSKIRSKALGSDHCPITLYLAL
# Sequence of Thyrotropin-releasing hormone receptor (Homo sapiens) (P34981 whole entry, looked up): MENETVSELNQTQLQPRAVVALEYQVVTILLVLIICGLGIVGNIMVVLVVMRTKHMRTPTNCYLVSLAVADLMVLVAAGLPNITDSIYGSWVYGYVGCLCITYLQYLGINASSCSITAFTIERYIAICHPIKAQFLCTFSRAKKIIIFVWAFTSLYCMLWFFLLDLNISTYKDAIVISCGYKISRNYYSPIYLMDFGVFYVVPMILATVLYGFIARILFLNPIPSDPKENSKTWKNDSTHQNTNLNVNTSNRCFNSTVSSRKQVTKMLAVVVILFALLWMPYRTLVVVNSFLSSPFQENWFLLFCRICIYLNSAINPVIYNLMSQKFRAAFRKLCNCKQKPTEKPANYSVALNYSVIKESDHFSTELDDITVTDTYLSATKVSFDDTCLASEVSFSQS
# Sequence of Glucocorticoid receptor (Homo sapiens) (P04150 whole entry, looked up, the tested form may be a part): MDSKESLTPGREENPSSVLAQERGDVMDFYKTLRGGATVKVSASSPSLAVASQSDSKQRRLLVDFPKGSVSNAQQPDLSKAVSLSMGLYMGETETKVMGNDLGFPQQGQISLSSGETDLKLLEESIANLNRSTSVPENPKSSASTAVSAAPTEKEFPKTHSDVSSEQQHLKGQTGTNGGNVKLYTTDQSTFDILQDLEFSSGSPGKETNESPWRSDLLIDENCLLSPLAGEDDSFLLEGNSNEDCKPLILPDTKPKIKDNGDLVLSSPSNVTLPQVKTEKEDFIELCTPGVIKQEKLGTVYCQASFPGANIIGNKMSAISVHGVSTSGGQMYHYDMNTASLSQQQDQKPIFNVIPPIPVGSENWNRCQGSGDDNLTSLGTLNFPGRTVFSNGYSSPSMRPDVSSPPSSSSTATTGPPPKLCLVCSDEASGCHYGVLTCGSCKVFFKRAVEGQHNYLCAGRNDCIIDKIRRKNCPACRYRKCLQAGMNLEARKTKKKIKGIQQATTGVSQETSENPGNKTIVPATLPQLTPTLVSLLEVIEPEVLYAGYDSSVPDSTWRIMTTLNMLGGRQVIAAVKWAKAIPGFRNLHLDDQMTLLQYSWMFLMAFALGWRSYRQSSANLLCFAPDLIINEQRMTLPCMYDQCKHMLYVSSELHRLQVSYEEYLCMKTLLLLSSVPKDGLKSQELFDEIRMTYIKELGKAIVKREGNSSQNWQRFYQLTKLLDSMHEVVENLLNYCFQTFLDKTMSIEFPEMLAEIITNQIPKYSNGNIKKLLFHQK
# Sequence of Alpha-galactosidase A (Homo sapiens) (P06280 whole entry, looked up): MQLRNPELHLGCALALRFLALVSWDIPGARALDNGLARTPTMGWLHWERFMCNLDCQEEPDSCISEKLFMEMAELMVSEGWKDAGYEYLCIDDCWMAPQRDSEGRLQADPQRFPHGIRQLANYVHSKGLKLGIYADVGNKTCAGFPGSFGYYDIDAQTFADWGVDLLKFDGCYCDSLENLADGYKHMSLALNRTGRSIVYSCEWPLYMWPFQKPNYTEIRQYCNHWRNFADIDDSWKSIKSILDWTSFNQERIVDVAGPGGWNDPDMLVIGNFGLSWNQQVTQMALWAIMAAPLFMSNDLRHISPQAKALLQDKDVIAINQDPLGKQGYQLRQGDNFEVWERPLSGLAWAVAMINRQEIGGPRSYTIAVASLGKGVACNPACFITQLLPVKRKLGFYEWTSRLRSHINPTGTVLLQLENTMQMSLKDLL
structure (smiles),measurement,setting,value
Cn1cc(-c2cc3c(ccn3Cc3ccncc3)c(N3CCOCC3)n2)cn1,activity,[1],-2.2%
same,"activity change, negative = inhibition",[2],-2.92% [at 85.7 µM]
same,activity,[3],-4.04%
same,activity,[4],-7.43%
Cc1cnc(C2CC2)n1C1CCCN(Cc2ccccc2)C1 (centres undefined),activity,[1],3.04%
same,"activity change, negative = inhibition",[2],5.24%
same,activity,[3],-1.39%
same,activity,[4],0.832%
Nc1nc(Cl)nc2c1ncn2[C@@H]1O[C@H](COP(=O)(O)OP(=O)(O)OP(=O)(O)O)[C@H](O)[C@H]1O,Potency,[5],inactive
same,outcome,[6],inactive
same,Potency,[7],inactive
same,Potency,[8],inactive
same,Potency,[9],inactive
same,Potency,[10],inactive
same,Potency,[11],inactive
same,Potency,[12],inactive
same,outcome,[13],inactive
same,outcome,[14],inactive
same,Potency,[15],inactive
same,Potency,[16],inactive
same,outcome,[17],inactive
same,outcome,[18],inactive
same,activation,[19],6.94% (inactive)
same,outcome,[20],inactive
same,Potency,[21],inactive
same,Potency,[22],inactive
Cn1c(=O)c2ccnn2c2ccc(C(=O)NCC3CCN(Cc4ccccc4F)CC3)cc21,activity,[1],3.91%
same,"activity change, negative = inhibition",[2],6.11%
same,activity,[3],-38.8%
same,activity,[4],2.1%
CC(C)C[C@H](N)CSSC[C@@H](N)CC(C)C,outcome,[23],inactive
same,Potency,[24],> 46 µM (inactive)
same,Potency,[25],> 46 µM (inactive)
same,Potency,[26],inactive
same,Potency,[27],inactive
same,Potency,[28],inactive
same,Potency,[29],12.6 µM (active)
same,Potency,[30],inactive
same,outcome,[31],inactive
same,outcome,[32],inactive
same,outcome,[33],inactive
same,outcome,[34],inactive
same,Potency,[5],inactive
same,outcome,[6],inactive
same,Potency,[7],14.1 µM (active)
same,Potency,[35],10 µM (active)
same,outcome,[13],inactive
same,outcome,[14],inactive
same,outcome,[18],inactive
same,activation,[19],6.19% (inactive)
same,outcome,[20],inactive
same,Potency,[21],inactive
COc1cccc(N2C(=O)c3cc4occc4n3CC2(C)C(=O)NC2CCCCCC2)c1 (centres undefined),activity,[1],-4.86%
same,"activity change, negative = inhibition",[2],-2.57%
same,activity,[3],-10.8%
same,activity,[4],-10.9%
O=C(NCCc1ccc(Cl)cc1)c1ccc2c(=O)[nH]c3c(C(=O)NCC4CCCO4)sc(=S)n3c2c1 (centres undefined),activity,[1],-36.2%
same,Potency,[2],27.1 µM (active)
same,activity,[3],-49.4%
same,activity,[4],-36.4%
Cn1c(COc2cccc(CN3CCCC3)c2Cl)nnc1C1CC(N)C1 (centres undefined),activity,[1],0.772%
same,"activity change, negative = inhibition",[2],-2.28%
same,activity,[3],-2.09%
same,activity,[4],-1.62%
